For 35 compounds, Potency results are on record in PubChem BioAssay (NCATS).

Assay [1] has as its system Zika virus NS2B-NS3 protease. Briefly: Primary screen GU AMC qHTS for Zika virus inhibitors (AID 1347154). Further: nearly all actives have a fitted effect of over 70% in size. An outline of the steps:
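Fluorogenic AMC-substrate cleavage by noncovalent NS2B-NS3 protease complex (25 nM, pH 8.0 Tris buffer with Tween 20) followed for 15 minutes at room temperature (~20% conversion). Percent inhibition from ex340/em450 signal change, fitted by 4-parameter Hill equation.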

The nature of assay [2]: qHTS to identify inhibitors of the type 1 interferon - major histocompatibility complex class I in skeletal muscle: primary screen against the NCATS Pharmaceutical Collection (AID 1347407).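 Further: luminescence of HiBiT knocked into endogenous HLA-B as interferon-induced MHC class I level.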 An outline of the steps: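 Immortalized human myoblasts (C25cl48) with HiBiT knocked into endogenous HLA-B*08:01 were stimulated with 4.0 ng/ml IFN-beta and treated with compounds ([…] top 46 uM) for 24 hrs at 37 C. HiBiT lytic luminescence read.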

Inconclusive results are not listed. A call without a number means that no potency is given here. Active and inactive are the calls of the source. The call rests on the fitted dose curve; in most records, active means well fitted inhibition curve with a large enough effect; inconclusive means small, poorly fitted or top-dose-only effect; inactive means flat fitted curve, though single readings scatter.

On to `C[C@@H]1C[C@H]2[C@@H]3CCC4=CC(=O)C=C[C@]4(C)[C@@]3(F)[C@@H](O)C[C@]2(C)[C@@]1(O)C(=O)COC(=O)c1ccncc1`, for which the Potency entry in assay [1] and in assay [2] was “inactive” throughout.
`CCOC(=O)[C@H](CCc1ccccc1)N[C@@H](C)C(=O)N(CC(=O)O)C1Cc2ccccc2C1`: the Potency entry in assay [1] and in assay [2] was “inactive” each time.
For the compound `Cc1cccc(N(C)C(=S)Oc2ccc3c(c2)C2CCC3C2)c1` (stereo not given), the Potency entry in assay [1] and in assay [2] was “inactive” in each case.
For the compound `Nc1nc2ccccc2n1Cc1ccc(F)cc1`, the Potency result in assay [1] and in assay [2] was “inactive” each time.
Consider `C/C=C(/C(=C/C)c1ccc(OC(C)=O)cc1)c1ccc(OC(C)=O)cc1`, for which the Potency result in assay [1] and in assay [2] was “inactive” in each case.
`Cc1c(N)cccc1C(F)(F)F`: the Potency entry in assay [1] and in assay [2] was “inactive” throughout.
For the compound `c1ccc2occc2c1`, the Potency entry in assay [1] and in assay [2] was “inactive” each time.
For `Cc1cc(C(C)(C)C)c(O)c(C(C)(C)C)c1`, the Potency result in assay [1] and in assay [2] was “inactive” each time.
`CC(C)(C)c1ccc(C(=O)CCCCl)cc1`: the Potency entry in assay [1] and in assay [2] was “inactive” throughout.
Turning to `CCOC(=O)N1CCC(Nc2ccc(Cl)cc2N)CC1`, the Potency result in assay [1] and in assay [2] was “inactive” in each case.
Consider `CC(=O)N1CCN(c2ccc(O)cc2)CC1`, for which the Potency entry in assay [1] and in assay [2] was “inactive” each time.
Regarding `CC(=O)OC/C=C(C)/C=C/C=C(C)/C=C/C1=C(C)CCCC1(C)C`, the Potency entry in assay [1] and in assay [2] was “inactive” in each case.
As for `Oc1cccc2[nH]ccc12`, the Potency entry in assay [1] and in assay [2] was “inactive” in each case.
Take `Cc1cccc(OCC(O)CNC(C)(C)C)c1C` (stereo not given): the Potency result in assay [1] and in assay [2] was “inactive” in each case.
On to `O=C(O)c1[nH]n(-c2ccc(S(=O)(=O)O)cc2)c(=O)c1N=Nc1ccc(S(=O)(=O)O)cc1`, for which the Potency result in assay [1] and in assay [2] was “inactive” in each case.
As for `CN=C(N)NC(=O)Nc1c(C)cccc1C`, the Potency result in assay [1] and in assay [2] was “inactive” in each case.
Turning to `O=C(O)c1ccccc1Nc1cc(Cl)ccc1C(=O)O`, the Potency entry in assay [1] and in assay [2] was “inactive” throughout.
With `CC(=O)N(CC(O)CO)c1c(I)c(C(=O)NCCO)c(I)c(C(=O)NCC(O)CO)c1I` (stereo not given), the Potency result in assay [1] and in assay [2] was “inactive” throughout.
For `O=C(O)Cc1ccc(OCCNC[C@H](O)c2ccccc2)cc1`, the Potency result in assay [1] and in assay [2] was “inactive” throughout.
For `O=C1CC2(CCCC2)CC(=O)N1CCNCC1COc2ccccc2O1` (stereo not given), the Potency entry in assay [1] and in assay [2] was “inactive” throughout.
On to `O=C(O)C1CCC1`, for which the Potency result in assay [1] and in assay [2] was “inactive” in each case.
`CCOc1ccccc1OCC1CNCCO1` (stereo not given): the Potency result in assay [1] and in assay [2] was “inactive” each time.
In the case of `CC(C)NC(=O)c1ccc(C=O)cc1`, the Potency entry in assay [1] and in assay [2] was “inactive” throughout.
As for `CC(C)OP(=O)(CP(=O)(OC(C)C)OC(C)C)OC(C)C`, the Potency result in assay [1] and in assay [2] was “inactive” in each case.
For `N#CC1(c2ccc(F)cc2)CCC(=O)CC1`, the Potency result in assay [1] and in assay [2] was “inactive” throughout.
For the compound `C[C@@H](C1=C(CCN(C)C)Cc2ccccc21)c1ccccn1`, the Potency result in assay [1] and in assay [2] was “inactive” in each case.
As to `CN1CCCN(C(c2ccccc2)c2ccc(Cl)cc2)CC1` (stereo not given), the Potency result in assay [1] and in assay [2] was “inactive” in each case.
Take `O=c1[nH]c(=O)n([C@H]2O[C@H](CO)[C@@H](O)[C@@H]2O)cc1/C=C\Br`: the Potency result in assay [1] and in assay [2] was “inactive” each time.
For the compound `CCCC(=O)Nc1ccc(O)c(C(C)=O)c1`, the Potency entry in assay [1] and in assay [2] was “inactive” each time.
In the case of `CC(C)(C)C(O)/C=C/c1ccc2c(c1)OCO2` (stereo not given), the Potency result in assay [1] and in assay [2] was “inactive” in each case.
With `CN(C)CCN1CCN(c2cccc(Cl)c2)C1=O`, the Potency result in assay [1] and in assay [2] was “inactive” in each case.
On to `COc1cc2c(cc1OC)C(=O)CC2`, for which the Potency result in assay [1] and in assay [2] was “inactive” in each case.
For the compound `CCCc1ccc(OCC(=O)N2CCN(C(=O)COc3ccc(CCC)cc3OC)CC2)c(OC)c1`, the Potency result in assay [1] and in assay [2] was “inactive” in each case.
Consider `Cc1oc(-c2ccccc2)nc1CCC(=O)c1ccc(CC2SC(=O)NC2=O)cc1` (stereo not given), for which the Potency result in assay [1] and in assay [2] was “inactive” throughout.
For `CC(C)(Oc1ccc(Cl)cc1)C(=O)OCCCOC(=O)C(C)(C)Oc1ccc(Cl)cc1`, the Potency result in assay [1] and in assay [2] was “inactive” throughout.
